Results: PubChem BioAssay (NCI)
Values joined by “and” are separate entries in the source; they are usually repeats but may differ in a detail not shown here. Identical values can stand only once. The panel holds about 83,000 compounds, 20% with a hit somewhere; the sample as a whole holds those more often.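 Compound tested at a single concentration for 48 hours in 96-well plates; a percent growth value below 10 was scored as active.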 A number with no mark means an inactive call. Active and inactive are the calls of the source.

These compounds were tested on MDA-MB-468 breast (assay: NCI-60 one-dose screen, 48 h (100 = growth as untreated, 0 = no growth, -100 = all killed)). Conditions: 10 µM unless noted.
In the case of `CSc1ccc2c(c1)c(CCN)c(C)n2Cc1ccc(Cl)c(Cl)c1`, the growth is reported as -67.1% (active). With `CCN(CC)CCCC(C)Nc1c2ccc(Cl)cc2nc2cc(OC)c(OC)cc12` (stereo not given) the growth was -44% (active). For `CN(C)CC(=O)Nc1ccc(Cn2nnc3c2C(=O)c2nnn(Cc4ccc(NC(=O)CN(C)C)cc4)c2C3=O)cc1`, the growth was -79% (active). For `COc1cc(/C=C/c2ccccc2)cc(OC)c1`, the growth was 103%. Work on `CCN(CC)CC(O)Cc1ccc(OC)cc1` (stereo not given) yielded a growth of 97.9%. For `Nc1c(C(=O)c2ccc(Cl)s2)sc2nc3c(cc12)CCCC3`, the growth was 69.1%. For `COc1ccc(-c2ccc(-c3ccc(C(=N)N)cn3)o2)cc1Cl`, the growth was -9.43% (active). Work on `Cc1ccc(C(=O)N/N=C/c2cccc(Oc3ccccc3)c2)cn1` yielded a growth of 58.6%. With `c1ccc(C(=NNc2nc3ccccc3o2)c2ccccn2)nc1` the growth was -27.4% (active). With `CC12CCC3C(CCC4CC(O)CCC43C)C1C/C(=C/O)C(=O)O2` (stereo not given) the growth was 108%. `C#Cc1nc(/C=C/CCCCCCC(=O)NO)cs1` showed a growth of 54.8%. `CCCCNC(=O)Oc1ccc(/C(=C(/C)Cc2ccc(OC)cc2)c2ccc(OCCN3CCCCC3)cc2)cc1` showed a growth of 60.1%. Compound `COC(=O)c1n[nH]c2ccc3nc(-c4cn[nH]c4C(F)(F)F)c4c(c3c12)CCCC4` has a growth of 73.8%. `CC(C)C1CCC(C)C(C2(C#N)C(N)=NC(N)=C2C#N)C1=O` (stereo not given) gave a growth of 107%. For `N=C(N)c1ccc(-c2ccc(-c3ccc4ccccc4c3)s2)s1`, the growth was -16.3% (active). For `O=CN/N=C/c1ccc(Cl)c([N+](=O)[O-])c1`, the growth was -11.6% (active). `Cc1nc2c(nnn2-c2ccccc2)c2nc(-c3ccc(Cl)cc3)oc(=O)c12` was tested, and the growth was 106%. In the case of `CNC(=O)c1ccc(C)c(-n2c(C)cc(OCc3ccc(F)cc3F)c(Br)c2=O)c1`, the growth is reported as 53.4% and 63.5%. For `O=C1c2ccccc2C(=O)c2cc(Cn3cc[n+](Cc4ccc5ccccc5c4)c3)ccc21`, the growth was -32.2% (active). Work on `COc1ccc(C2CC(=O)Nc3c2c(C)nn3-c2nc3ccccc3[nH]2)cc1` (stereo not given) yielded a growth of 101%. With `CC/C=C\C/C=C\C[C@H](O)C/C=C1/C(=O)C=C[C@@H]1C/C=C\CCCC(=O)O` the growth was 23.5%. In the case of `COc1ccc(CCN2CCC(Nc3nc4ccccc4n3Cc3ccc(F)cc3)CC2)cc1`, the growth is reported as -84.1% (active). `Cc1ccc(N)cc1F` gave a growth of 100%. `C=C(C)[C@@H]1CC[C@]2(C(=O)O)CC[C@]3(C)[C@H](CC[C@@H]4[C@@]5(C)C[C@@H](CC#Cc6ccc(Cl)cc6)C(=O)C(C)(C)[C@@H]5CC[C@]43C)[C@@H]12` showed a growth of 16.9%. Compound `N#CCCN(NC(=O)OCc1ccccc1)C(=O)OCc1ccccc1` has a growth of 116%. `O=C(CBr)c1ccc(OC(=O)c2ccccc2)cc1` was tested, and the growth was 116%. `NCCNc1nc2ccc(F)cc2c2c(=O)c3cc(F)ccc3sc12` showed a growth of 45.3%. In the case of `CCC(CCC(C)C1CCC2C3CC=C4CC(O)CCC4(C)C3CCC12C)C(C)C` (stereo not given) (tested in a mixture with another compound), the growth is reported as 114%. With `COc1ccc2cc(-c3ccnc4c(N=Nc5ccc(Cl)cc5)c(N)nn34)ccc2c1` the growth was 98.8%. In the case of `CC(C)[N+]1(C)C2CC[C@@H]1CC(OC(=O)C(CO)c1ccccc1)C2` (stereo not given in full), the growth is reported as 109%. In the case of `CCN1C(=O)N(CC)C2C1NN=c1s/c(=C\c3cnc(C)n3C)c(=O)n12` (stereo not given), the growth is reported as -12.2% (active). With `CCCCCCCCCCSC(=N)N` the growth was -83.1% (active). With `CCOC(=O)c1cc2c(n1Cc1ccccc1OC)-c1oncc1CCC2` the growth was 7.1% (active). With `COc1ccc(NC(=O)CSc2nc(-c3ccc(OC)c(OC)c3)cc(-c3cc(OC)c(OC)c(OC)c3)n2)cc1` the growth was 110%. With `Cc1ccc(C(=O)/C(=C\c2ccc([N+](=O)[O-])cc2)S(=O)Cc2ccc(F)cc2)cc1` (stereo not given) the growth was -10.3% (active). `CC1=C(SCC(=O)OCCCCCC(C)C)C(=O)c2ccccc2C1=O` gave a growth of 65.5%. Compound `COc1ccc(N/C=C/C2=[N+](C)c3ccccc3C2(C)C)c(OC)c1` has a growth of 80.5%. `O=C(Nc1ccccc1)Oc1cccc2cccnc12` showed a growth of 96.9%. `COc1ccc2nc3cc(Cl)ccc3c(NCCCCCN3CCCCC3)c2c1` was tested, and the growth was -53.3% (active). For `COc1ccc(-c2nc(Nc3ccc(-c4nc5ccccc5[nH]4)cc3)nc(N3CCOCC3)n2)cc1`, the growth was -1.23% (active).
